# Reference: publication PMC7862700, “An all-to-all approach to the identification of sequence-specific readers for epigenetic DNA modifications on cytosine”
# What was measured:
# Experiment in all cases: DAPPL (digital affinity profiling via proximity ligation, sequencing); 10 mM Tris-HCl pH 7.5, 50 mM NaCl, 1 mM DTT, 4% glycerol, room temperature, 30 min; GST-TFs on glutathione beads, 16-mer random dsDNA library, 0.1% formaldehyde crosslink after washing; high values mean tight binding
# Details in all cases: protein: recombinant; tags: N-terminal GST; dsDNA, one strand shown
# ELK1 = biological target: T1, ELK1 (Homo sapiens, UniProt P19419 1-428)
# T1 sequence: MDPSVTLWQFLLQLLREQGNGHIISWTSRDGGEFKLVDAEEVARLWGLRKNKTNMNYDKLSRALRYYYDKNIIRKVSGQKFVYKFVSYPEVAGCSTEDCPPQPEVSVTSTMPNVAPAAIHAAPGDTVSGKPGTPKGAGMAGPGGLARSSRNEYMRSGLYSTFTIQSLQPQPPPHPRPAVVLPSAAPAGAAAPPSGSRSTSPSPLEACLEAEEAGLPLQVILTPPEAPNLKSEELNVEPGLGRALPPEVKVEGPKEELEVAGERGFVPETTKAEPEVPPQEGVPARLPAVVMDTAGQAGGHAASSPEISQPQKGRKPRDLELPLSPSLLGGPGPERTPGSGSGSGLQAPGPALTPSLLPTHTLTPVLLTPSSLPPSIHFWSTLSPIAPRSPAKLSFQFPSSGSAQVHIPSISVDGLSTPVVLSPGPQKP
# In short: (§1)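 Binding signal is defined as a hexamer's read frequency for one factor over its frequency for the tag-only sample. To obtain reads, GST-fused human transcription factors were expressed in yeast, captured on glutathione beads, barcoded with DNA and pooled with that sample. Pools met 200 nmole of a 16-mer random double-stranded DNA library in Tris/NaCl/DTT/glycerol buffer for 30 min at room temperature before washing, 0.1% formaldehyde crosslinking, proximity ligation (BsaI/T4 ligase, 1 h, 37 °C), PCR and Illumina NextSeq500 sequencing.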
# GABPA = biological target: T2, GABPA (Homo sapiens, UniProt Q06546 1-454)
# T2 sequence: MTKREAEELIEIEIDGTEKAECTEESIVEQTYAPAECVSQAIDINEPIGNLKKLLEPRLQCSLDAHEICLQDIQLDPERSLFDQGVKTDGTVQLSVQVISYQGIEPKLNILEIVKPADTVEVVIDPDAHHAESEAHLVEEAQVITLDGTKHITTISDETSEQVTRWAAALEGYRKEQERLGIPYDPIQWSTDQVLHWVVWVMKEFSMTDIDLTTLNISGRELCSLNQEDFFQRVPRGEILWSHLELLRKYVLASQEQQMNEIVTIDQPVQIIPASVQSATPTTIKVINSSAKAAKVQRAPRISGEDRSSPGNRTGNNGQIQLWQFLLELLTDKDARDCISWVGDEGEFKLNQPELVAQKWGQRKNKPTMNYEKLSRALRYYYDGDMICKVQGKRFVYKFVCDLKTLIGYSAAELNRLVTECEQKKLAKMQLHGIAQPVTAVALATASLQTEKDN
# In short: as §1
# ERG = biological target: T3, ERG (Homo sapiens, UniProt P11308 1-479)
# T3 sequence: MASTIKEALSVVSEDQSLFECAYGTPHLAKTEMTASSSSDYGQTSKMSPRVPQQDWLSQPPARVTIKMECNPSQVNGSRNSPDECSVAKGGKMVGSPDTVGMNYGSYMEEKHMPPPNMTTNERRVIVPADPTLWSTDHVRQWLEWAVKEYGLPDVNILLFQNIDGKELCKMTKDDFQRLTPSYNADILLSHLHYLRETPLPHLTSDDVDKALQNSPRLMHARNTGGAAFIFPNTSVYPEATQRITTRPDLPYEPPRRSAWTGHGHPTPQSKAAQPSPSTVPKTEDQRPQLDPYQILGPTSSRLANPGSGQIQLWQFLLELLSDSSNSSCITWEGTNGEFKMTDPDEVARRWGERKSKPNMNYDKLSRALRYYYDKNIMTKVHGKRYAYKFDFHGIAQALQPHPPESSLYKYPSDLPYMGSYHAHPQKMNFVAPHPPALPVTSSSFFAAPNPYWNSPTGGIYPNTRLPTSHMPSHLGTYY
# In short: as §1
# ELF1 = ELF1 (Homo sapiens, UniProt P32519 1-619)
# In short: as §1
# EHF = biological target: T4, EHF (Homo sapiens, UniProt Q9NZC4 1-300)
# T4 sequence: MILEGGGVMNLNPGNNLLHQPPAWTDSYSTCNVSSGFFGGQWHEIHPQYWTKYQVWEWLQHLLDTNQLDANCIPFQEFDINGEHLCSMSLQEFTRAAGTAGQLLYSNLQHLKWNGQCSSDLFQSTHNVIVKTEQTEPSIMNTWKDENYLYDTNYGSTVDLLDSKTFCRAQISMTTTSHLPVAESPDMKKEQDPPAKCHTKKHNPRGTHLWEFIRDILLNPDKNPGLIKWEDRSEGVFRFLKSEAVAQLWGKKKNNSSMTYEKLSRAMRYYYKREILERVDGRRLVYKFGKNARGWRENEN
# In short: as §1
# SPIB = SPIB (Homo sapiens, UniProt Q01892 1-262)
# In short: as §1
# ELK3 = biological target: T5, ELK3 (Homo sapiens, UniProt P41970 1-407)
# T5 sequence: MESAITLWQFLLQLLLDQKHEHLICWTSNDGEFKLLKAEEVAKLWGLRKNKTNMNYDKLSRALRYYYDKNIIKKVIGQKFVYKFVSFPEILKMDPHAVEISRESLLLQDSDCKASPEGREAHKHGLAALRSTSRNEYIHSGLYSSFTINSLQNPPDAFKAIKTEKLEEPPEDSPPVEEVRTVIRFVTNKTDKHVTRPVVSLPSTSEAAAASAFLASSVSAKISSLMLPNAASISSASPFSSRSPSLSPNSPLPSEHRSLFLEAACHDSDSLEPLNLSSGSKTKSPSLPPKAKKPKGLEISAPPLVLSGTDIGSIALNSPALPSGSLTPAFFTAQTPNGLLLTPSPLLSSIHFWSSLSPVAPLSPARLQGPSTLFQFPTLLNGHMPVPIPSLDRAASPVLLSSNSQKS
# In short: as §1
# SPIC = biological target: T6, SPIC (Homo sapiens, UniProt Q8N5J4 1-248)
# T6 sequence: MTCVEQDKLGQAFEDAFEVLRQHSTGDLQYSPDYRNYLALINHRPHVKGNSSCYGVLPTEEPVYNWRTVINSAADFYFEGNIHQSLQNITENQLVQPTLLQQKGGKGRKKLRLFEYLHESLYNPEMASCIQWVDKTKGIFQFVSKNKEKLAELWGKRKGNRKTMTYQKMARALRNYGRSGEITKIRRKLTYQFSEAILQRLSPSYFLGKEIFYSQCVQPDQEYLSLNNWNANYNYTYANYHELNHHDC
# In short: as §1
# ELF4 = ELF4 (Homo sapiens, UniProt Q99607 1-663)
# In short: as §1
# Chain of SPIB (Q01892 whole entry): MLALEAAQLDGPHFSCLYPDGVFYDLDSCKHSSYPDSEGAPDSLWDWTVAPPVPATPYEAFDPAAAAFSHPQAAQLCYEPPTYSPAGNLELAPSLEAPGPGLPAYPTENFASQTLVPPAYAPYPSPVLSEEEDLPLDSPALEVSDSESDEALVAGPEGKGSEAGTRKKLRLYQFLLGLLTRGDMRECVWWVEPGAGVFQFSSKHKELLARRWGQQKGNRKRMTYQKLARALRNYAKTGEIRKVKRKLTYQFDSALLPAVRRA
# Chain of ELF1 (P32519 whole entry): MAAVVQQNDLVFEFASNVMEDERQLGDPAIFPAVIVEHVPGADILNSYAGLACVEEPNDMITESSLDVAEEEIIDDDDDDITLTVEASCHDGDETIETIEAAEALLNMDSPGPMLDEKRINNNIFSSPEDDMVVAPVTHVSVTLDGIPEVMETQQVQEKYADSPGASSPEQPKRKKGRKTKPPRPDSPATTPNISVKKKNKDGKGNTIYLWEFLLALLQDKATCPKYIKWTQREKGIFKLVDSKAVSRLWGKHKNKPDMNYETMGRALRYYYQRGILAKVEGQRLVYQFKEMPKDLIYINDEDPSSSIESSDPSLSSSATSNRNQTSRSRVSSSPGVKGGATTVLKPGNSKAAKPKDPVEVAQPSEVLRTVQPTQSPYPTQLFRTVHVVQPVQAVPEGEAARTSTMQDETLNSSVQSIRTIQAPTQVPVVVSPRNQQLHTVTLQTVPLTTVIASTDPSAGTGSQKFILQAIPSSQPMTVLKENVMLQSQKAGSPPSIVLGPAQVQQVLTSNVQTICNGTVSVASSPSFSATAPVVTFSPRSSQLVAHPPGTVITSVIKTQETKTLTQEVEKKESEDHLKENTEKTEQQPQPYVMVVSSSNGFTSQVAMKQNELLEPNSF
# Chain of ELF4 (Q99607 whole entry): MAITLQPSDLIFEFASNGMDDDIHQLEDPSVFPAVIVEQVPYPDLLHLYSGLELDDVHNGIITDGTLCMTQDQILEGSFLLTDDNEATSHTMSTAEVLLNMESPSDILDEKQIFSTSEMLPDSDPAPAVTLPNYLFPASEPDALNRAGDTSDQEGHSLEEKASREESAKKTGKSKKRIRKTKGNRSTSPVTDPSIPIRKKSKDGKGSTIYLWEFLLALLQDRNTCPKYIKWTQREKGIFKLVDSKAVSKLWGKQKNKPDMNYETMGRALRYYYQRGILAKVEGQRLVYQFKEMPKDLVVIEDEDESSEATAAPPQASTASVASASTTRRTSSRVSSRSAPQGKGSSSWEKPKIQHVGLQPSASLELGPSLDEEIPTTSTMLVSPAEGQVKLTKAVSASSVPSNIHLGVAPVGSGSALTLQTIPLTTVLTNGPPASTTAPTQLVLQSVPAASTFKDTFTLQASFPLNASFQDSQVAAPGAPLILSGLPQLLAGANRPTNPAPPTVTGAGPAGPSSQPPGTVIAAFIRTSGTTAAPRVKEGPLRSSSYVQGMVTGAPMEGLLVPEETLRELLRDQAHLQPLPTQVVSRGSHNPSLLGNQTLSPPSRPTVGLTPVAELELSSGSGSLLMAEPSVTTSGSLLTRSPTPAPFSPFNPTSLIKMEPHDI
sequence,measurement,setting,value
TTAGAT,binding signal,ELK1,"1.16 fold enrichment (6-mer frequency, TF over GST control)"
same,binding signal,GABPA,"1.06 fold enrichment (6-mer frequency, TF over GST control)"
same,binding signal,ERG,"1.04 fold enrichment (6-mer frequency, TF over GST control)"
same,binding signal,ELF1,"1.03 fold enrichment (6-mer frequency, TF over GST control)"
same,binding signal,EHF,"1.13 fold enrichment (6-mer frequency, TF over GST control)"
same,binding signal,SPIB,"1.05 fold enrichment (6-mer frequency, TF over GST control)"
same,binding signal,ELK3,"1.09 fold enrichment (6-mer frequency, TF over GST control)"
same,binding signal,SPIC,"1.04 fold enrichment (6-mer frequency, TF over GST control)"
same,binding signal,ELF4,"1.12 fold enrichment (6-mer frequency, TF over GST control)"
